Among the data in PubChem BioAssay (Tox21) are Potency and outcome values, retold here.

Test [1] can be described thus: qHTS assay for small molecule agonists of the p53 signaling pathway (AID 651631; calls by dose curve; note: nearly all actives have a fitted effect of over 15% in size; note: potency is the fitted concentration of half-maximal effect). In outline:
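HCT-116 p53RE-bla reporter line, 16 h compound treatment at 37 °C, then fluorescence after 2 h with B/G FRET substrate.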

The nature of test [2]: qHTS assay for small molecules that induce genotoxicity in human embryonic kidney cells expressing luciferase-tagged ATAD5 (AID 651632). Note: nearly all actives have a fitted effect of over 15% in size. Put shortly: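 Luminescent reporter readout, HEK293T ATAD5-luc line: 16 hr drug exposure (37C, 5% CO2) followed by Amplite, 30 min RT.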
Test [3] in a line: qHTS assay for small molecule agonists of the p53 signaling pathway - cell viability (AID 651633; calls by dose curve;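 note: p53RE-bla HCT reporter cells with a stable beta-lactamase p53 reporter; series mostly up to about 83 µM; nearly all actives have a fitted effect of over 30% in size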). Put shortly:
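p53RE-bla cells were treated with compound for 16 hours at 37 C. Cytotoxicity was then measured as CellTiter-Glo luminescence after 30 min at room temperature.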

A short description of test [4]: qHTS assay for small molecules that induce genotoxicity in human embryonic kidney cells expressing luciferase-tagged ATAD5 - cell viability (AID 651634; calls by dose curve; note: nearly all actives have a fitted effect of over 25% in size). Put shortly: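 Viability read: CellTiter-Fluor fluorescence, 30 min at 37C. Cells: HEK293T, luciferase-tagged ATAD5. Exposure: 15.5 hr, 37C, 5% CO2, compound or DMSO vehicle.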
A short description of test [5]: qHTS assay for small molecule disruptors of the mitochondrial membrane potential - cell viability (AID 720634; calls by dose curve;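 note: human HepG2 liver cancer cells; series mostly up to about 83 µM; nearly all actives have a fitted effect of over 20% in size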). In outline: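 HepG2, 1 hr compound, 37 C. ATP luminescence via CellTiter-Glo, 30 min RT, same well as m-MPI.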
Test [6] in a line: qHTS assay for small molecule disruptors of the mitochondrial membrane potential (AID 720635). Note: potency is the fitted concentration of half-maximal effect. Put shortly: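 HepG2 cells exposed to compound 1 hr at 37C, then Mito-MPS dye 30 min. Ratio read of aggregate (540/590 nm) versus monomer (490/535 nm) fluorescence.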
Test [7] can be described thus: qHTS assay to test for compound auto fluorescence at 590 nm (red) in HepG2 cells (AID 720674). In outline: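 Fluorescence at 590 nm emission following 540 nm excitation was recorded from HepG2 wells one hour after compound transfer, with DMSO-only wells as vehicle and Rose Bengal sodium equivalency as the scale.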
Test [8] can be described thus: qHTS assay to test for compound auto fluorescence at 535 nm (green) in HepG2 cells (AID 720675).
Test [9] in a line: qHTS assay to test for compound auto fluorescence at 460 nm (blue) in HEK293 cells (AID 720678). In outline: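 HEK293, 2,000 cells/well, 10% dialyzed FBS; attach 4-5 hr 37C; pin compound or DMSO; o/n 37C/5% CO2; fluorescence 405/460 nm; triamterene-equivalent units.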
Test [10] in a line: qHTS assay to test for compound auto fluorescence at 590 nm (red) in HEK293 cells (AID 720679). Put shortly:
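Intensity at 540nm excitation and 590nm emission is reported as Rose Bengal sodium-equivalent autofluorescence. Measurements followed overnight exposure (37C, 5% CO2) of HEK293 cells, 2,000 per well, to 23 nL compound.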

A short description of test [11]: qHTS assay to test for compound auto fluorescence at 535 nm (green) in HEK293 cells (AID 720680).
The nature of test [12]: qHTS assay to test for compound auto fluorescence at 460 nm (blue) in HEK293 cell free culture (AID 720681). Put shortly: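 Compounds were added to cell-free DMEM with 10% FBS and fluorescence read directly. The blue channel used 405 nm excitation and 460 nm emission, with triamterene as the reference fluorophore.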
A short description of test [13]: qHTS assay to test for compound auto fluorescence at 535 nm (green) in HEK293 cell free culture (AID 720682). Put shortly:
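Steps: dispense DMEM/10% FBS into empty wells; pin in compound or DMSO; measure fluorescence at 485/535 nm. Values are fluorescein equivalents.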

Test [14] in a line: qHTS assay to test for compound auto fluorescence at 590 nm (red) in HEK293 cell free culture (AID 720683). Put shortly:
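Cell-free wells of DMEM with 10% FBS received compound, and intrinsic fluorescence was read at excitation/emission 540/590 nm. Values expressed as equivalence to Rose Bengal sodium.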

A short description of test [15]: qHTS assay to test for compound auto fluorescence at 590 nm (red) in HepG2 cell free culture (AID 720684). Put shortly: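 Compound was pinned into wells holding MEM with 10% FBS and no cells, and red fluorescence was read at Ex/Em 540/590 nm. Signal is expressed as auto fluorescence equivalency relative to Rose Bengal sodium.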
Test [16] in a line: qHTS assay to test for compound auto fluorescence at 460 nm (blue) in HepG2 cell free culture (AID 720685). In outline: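 Compound (23 nL) or DMSO pinned into cell-free MEM with 10% FBS; blue fluorescence read at 405/460 nm excitation/emission, expressed as auto-fluorescence equivalency to triamterene.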
The nature of test [17]: qHTS assay to test for compound auto fluorescence at 535 nm (green) in HepG2 cell free culture (AID 720686).
The nature of test [18]: qHTS assay to test for compound auto fluorescence at 460 nm (blue) in HepG2 cells (AID 720687). Put shortly: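 HepG2 cells in MEM with 10% FBS, attached overnight at 37 C, were exposed to compound or DMSO for 1 hr at 37 C, 5% CO2. Blue fluorescence was read at 405/460 nm, with triamterene as reference fluorophore.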
Test [19] concerns the target Glucocorticoid receptor (Homo sapiens) (UniProt P04150). Kind of test: qHTS assay to identify small molecule agonists of the glucocorticoid receptor (GR) signaling pathway (AID 720691; active = well fitted activation curve with a large enough effect in the signal ratio in the repeat runs, not every such curve was filed as active; the % refers to the signal ratio). In outline: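 qHTS in GR-bla HeLa cells: 4 h settling at 37 C/5% CO2, 18 h compound incubation at 37 C, 2 h LiveBLAzer B/G FRET substrate at room temperature, fluorescence intensity measured.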

The target is the same in test [20]. Description: qHTS assay to identify small molecule antagonists of the glucocorticoid receptor (GR) signaling pathway (AID 720692; active = well fitted inhibition curve with a large enough effect in the signal ratio in the repeat runs, not every such curve was filed as active; the % refers to the signal ratio). Put shortly: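 Inhibition of glucocorticoid signalling is measured in HeLa cells with a GRE-controlled beta-lactamase reporter; cells are co-treated with compound and 5 nM dexamethasone (final) for 18 h before FRET substrate readout.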

A number with no mark means an inactive call. Records with an inconclusive call do not appear. Calls of active or inactive are those of the source. Unless noted, calls come from the whole dose curve; as a rule, active = well fitted curve in the direction sought with a large enough effect in the repeat runs; inconclusive = weak or mixed curves; inactive = no such curve, though single readings can be large; an effect the other way counts as inactive or inconclusive.

Chain of Glucocorticoid receptor (Homo sapiens) (P04150 whole entry, looked up): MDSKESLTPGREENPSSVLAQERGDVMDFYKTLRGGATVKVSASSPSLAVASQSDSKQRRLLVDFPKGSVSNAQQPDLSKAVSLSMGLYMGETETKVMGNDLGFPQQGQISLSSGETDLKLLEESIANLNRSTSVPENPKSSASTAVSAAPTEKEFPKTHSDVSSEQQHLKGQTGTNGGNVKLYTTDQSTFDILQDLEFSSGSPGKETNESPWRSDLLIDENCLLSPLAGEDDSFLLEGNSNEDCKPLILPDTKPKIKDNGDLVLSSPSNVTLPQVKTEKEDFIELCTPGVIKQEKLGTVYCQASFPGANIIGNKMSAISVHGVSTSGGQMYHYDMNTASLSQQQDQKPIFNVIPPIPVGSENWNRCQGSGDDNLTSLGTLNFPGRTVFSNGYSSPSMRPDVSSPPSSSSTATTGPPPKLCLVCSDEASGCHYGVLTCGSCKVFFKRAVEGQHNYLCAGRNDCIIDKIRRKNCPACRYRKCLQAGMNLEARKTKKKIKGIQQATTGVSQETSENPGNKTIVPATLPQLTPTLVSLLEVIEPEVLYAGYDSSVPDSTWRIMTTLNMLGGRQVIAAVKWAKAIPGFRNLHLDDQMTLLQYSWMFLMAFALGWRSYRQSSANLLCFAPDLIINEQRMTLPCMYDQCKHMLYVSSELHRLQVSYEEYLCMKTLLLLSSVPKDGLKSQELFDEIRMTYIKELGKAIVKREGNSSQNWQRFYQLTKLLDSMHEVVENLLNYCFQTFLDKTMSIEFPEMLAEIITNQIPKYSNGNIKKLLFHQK

For `CC(C)(C)c1ccc(S)cc1`, the Potency result in test [1], in test [2], in test [3], in [4], in test [5] and in [6] was “inactive” in each case. Further, the Potency entry in [9], in [12], in test [16], in [18] and in test [19] was “inactive” each time. Besides, the molecule was called inactive in test [7], in test [8], in test [10], in [11], in test [13] and in [14]. The call in [15] and in [17] was inactive.

As for `Nc1nc(CC(=O)O)cs1`, the Potency entry in test [1], in [2], in [3], in test [4], in test [5] and in [6] was “inactive” each time. Besides, the Potency result in [9], in test [12], in [16], in test [18] and in test [19] was “inactive” throughout. The molecule was called inactive in test [7], in [8], in test [10], in test [11], in [13] and in test [14]. Also, the molecule was called inactive in test [15] and in test [17].

Consider `Oc1ccc(Sc2ccc(O)cc2)cc1`, for which the Potency in [1] was 57.2 µM (active); in [6], 18.1 µM (active). Also, the Potency result in test [2], in test [3], in test [4], in [5], in test [9] and in test [12] was “inactive” throughout. For the same molecule, the Potency result in [16], in [18], in test [19] and in test [20] was “inactive” each time. In addition, the call in test [7], in [8], in test [10], in [11], in [13] and in [14] was inactive. Further, the call in [15] and in test [17] was inactive.

Consider `CCCC(C)C`, for which the Potency result in test [1], in test [2], in test [3], in test [4], in test [5] and in test [6] was “inactive” throughout. Further, the Potency entry in [9], in test [12], in [16], in [18], in test [19] and in test [20] was “inactive” throughout. The molecule was called inactive in [8], in test [10], in test [11], in test [14], in [15] and in test [17].

As to `N#Cc1c(F)cccc1F`, the Potency entry in test [1], in [2], in test [3], in test [4], in test [5] and in [9] was “inactive” each time. For the same molecule, the Potency entry in [12], in [16], in test [18], in [19] and in test [20] was “inactive” in each case. Further, the result in test [7], in test [8], in [10], in test [11], in [13] and in test [14] was inactive. For the same molecule, the molecule was called inactive in test [15] and in test [17].

`Cc1ccc(C(C)c2ccc(C)c(C)c2)cc1C`: the Potency result in [1], in test [2], in test [3], in test [4], in test [5] and in test [6] was “inactive” throughout. Besides, the Potency entry in test [16], in test [18] and in [19] was “inactive” in each case. Further, the call in test [8], in test [11], in test [13], in [14], in [15] and in test [17] was inactive.

For `N#CCc1cccc(C(F)(F)F)c1`, the Potency entry in test [1], in [2], in [3], in test [4], in test [5] and in test [6] was “inactive” each time. The Potency result in [16], in test [18], in test [19] and in [20] was “inactive” throughout. Moreover, the outcome in test [7], in [8], in [10], in test [11], in test [13] and in test [14] was inactive. Moreover, the molecule was classed as inactive in test [15] and in test [17].
